Results filed as inconclusive are left out. Activity calls are given as the source filed them. The calls were made as follows: active = hit-call score of the fitted dose curve at least 0.9, where 1 is the maximum; inconclusive = response in the unintended direction; inactive = score below 0.9.
Key:
AR (gene 367) = AR (gene 367) (UniProt P10275); assay: ACEA_AR_antagonist_80hr: ACEA Biosciences xCELLigence Real-Time Cell Analysis on Androgen Receptor Antagonism for Proliferation (AID 2283787);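 also: 22Rv1 human prostate cancer cells with growth followed by electrical impedance; hits lower the impedance growth signal relative to DMSO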
Method in brief: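 Impedance readout (RT-CES), 80 h post-dose; loss-of-signal vs DMSO baseline. 22Rv1 cells in assay medium. Compounds: 8-pt 1:4 series, max 100 uM final, up to 0.5% DMSO; n = 2.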

[1] = target: Estrogen receptor beta (Homo sapiens) (UniProt Q92731); assay: ATG_hERb_XSP1: Attagene TRANS-FACTORIAL Multi-Species (XSP1) HepG2 Assay for human Estrogen Receptor (ESR2) (AID 2283788)
Experimental: ATG_XSP1_multi-species_TRANS is a cell-based, multiplexed assay created by modifying the existing Attagene TRANS-FACTORIAL system to include a panel of nuclear receptors from some or all the following species: human (Homo sapiens), mouse (Mus musculus), frog (Xenopus laevis), zebrafish (Danio rerio), chicken (Gallus gallus), and turtle (Chrysemys picta). The ECOTOX-FACTORIAL format uses HepG2, a human liver cell line, with measurements taken at 24 hours after chemical dosing in a 24-well plate. Xsp1 included 3 nM 6-alpha-fluorotestosterone to partially stimulate the androgen receptor.ATG_hERb_XSP1 is one of 29 assay components measured or calculated from the ATG_XSP1_multi-species_TRANS assay. It is designed to make measurements of mRNA induction, a form of inducible reporter, as detected with fluorescence intensity signals by Reverse transcription polymerase chain reaction (RT-PCR) and Capillary electrophoresis technology.The assay endpoint ATG_hERb_XSP1 was analyzed in the positive analysis fitting direction relative to DMSO as the negative control and baseline of activity. Using a type of inducible reporter, measures of mRNA for gain-of-signal activity can be used to understand the reporter gene at the transcription factor-level as they relate to the gene ER. Furthermore, this assay endpoint can be referred to as a primary readout, because this assay has produced multiple assay endpoints where this one serves a reporter gene function. […]
Human liver HepG2 cells are transiently transfected with multiple reporter transcription units (MRTUs) in 6-well plates using FuGene 6 reagent (Roche; 3 ml FuGene/1 mg DNA). […] A major difference between the CIS and TRANS system is that in CIS activities of endogenous TFs are measured, whereas the TRANS assay evaluates changes in activities of exogenous, chimeric NR-Gal4 proteins. […] The fragments were purified using Qiaquick PCR columns (Qiagen), analyzed on an ABI 3130xL genetic analyzer (Applied Biosystems) with peak positions identified by using a set of X-rhodamine (ROX)-labeled MapMarker1000 molecular weight standards (BioVentures). […]

[2] = ATG_M_06_XSP1: Attagene TRANS-FACTORIAL Multi-Species (XSP1) HepG2 Assay for M06 Transcription Factor (Internal Marker) (AID 2283790)
Method in brief: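 Transfected HepG2 multi-reporter system treated 24 h in the presence of 3 nM 6-alpha-fluorotestosterone. The M06 internal marker transcript was quantified by RT-PCR with capillary electrophoresis as a background control, and gain of signal was scored versus DMSO.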

[3] = ATG_M_61_XSP1: Attagene TRANS-FACTORIAL Multi-Species (XSP1) HepG2 Assay for M61 Transcription Factor (Internal Marker) (AID 2283797)
Method in brief: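 HepG2 cells transiently transfected with multiplexed GAL4-driven reporter units, dosed 24 h with 3 nM 6-alpha-fluorotestosterone present. Reporter mRNA quantified by RT-PCR, 6-FAM labelling, HpaI digestion and capillary electrophoresis; internal-marker background control, gain of signal versus DMSO.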

[4] = ATG_M_32_XSP1: Attagene TRANS-FACTORIAL Multi-Species (XSP1) HepG2 Assay for M32 Transcription Factor (Internal Marker) (AID 2283799)
Method in brief: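 HepG2 cells transiently transfected with multi-species TRANS reporter units, dosed 24 h with 3 nM 6-alpha-fluorotestosterone present. Internal-marker reporter mRNA quantified by RT-PCR and capillary electrophoresis; positive-direction fit versus DMSO.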

[5] = target: Peroxisome proliferator-activated receptor gamma (Homo sapiens) (UniProt P37231); assay: ATG_hPPARg_XSP1: Attagene TRANS-FACTORIAL Multi-Species (XSP1) HepG2 Assay for human Peroxisome Proliferator-activated Receptor gamma (PPARg) (AID 2283800)
Method in brief: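 HepG2 cells transiently transfected with GAL4-UAS reporter units carrying chimeric NR-Gal4 proteins; 3 nM 6-alpha-fluorotestosterone present. After 24 h dosing, reporter mRNA quantified by RT-PCR and capillary electrophoresis; gain of signal relative to DMSO.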

[6] = test system: zebrafish Peroxisome Proliferator-activated Receptor gamma (PPARg), gene 557037; assay: ATG_zfPPARg_XSP1: Attagene TRANS-FACTORIAL Multi-Species (XSP1) HepG2 Assay for zebrafish Peroxisome Proliferator-activated Receptor gamma (PPARg) (AID 2283801)
Method in brief: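 HepG2 cells transiently transfected with GAL4-UAS reporter units including a zebrafish PPARg–GAL4 chimera, dosed 24 h with 3 nM 6-alpha-fluorotestosterone present. Reporter mRNA quantified by RT-PCR, FAM labelling, HpaI digestion and capillary electrophoresis; induction versus DMSO.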

[7] = target: GAL4 Transcription Factor (Internal Marker), GAL4 (gene 855828) (UniProt P04386); assay: ATG_GAL4_XSP1: Attagene TRANS-FACTORIAL Multi-Species (XSP1) HepG2 Assay for GAL4 Transcription Factor (Internal Marker) (AID 2283789)
Method in brief: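 HepG2 cells transiently transfected with multiplexed GAL4-UAS reporter units were exposed for 24 h with 3 nM 6-alpha-fluorotestosterone present. Reporter mRNA was quantified by RT-PCR, FAM labelling, HpaI digestion and capillary electrophoresis; background-control readout, gain-of-signal versus DMSO.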

[8] = ATG_M_19_XSP1: Attagene TRANS-FACTORIAL Multi-Species (XSP1) HepG2 Assay for M19 Transcription Factor (Internal Marker) (AID 2283798)
Method in brief: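 HepG2 cells transiently transfected with multiplexed GAL4-UAS reporter units, dosed 24 h with 3 nM 6-alpha-fluorotestosterone present for partial AR stimulation. Reporter mRNA measured by RT-PCR with capillary electrophoresis; gain-of-signal fitted relative to DMSO.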

Chain of Peroxisome proliferator-activated receptor gamma (Homo sapiens) (P37231 whole entry, looked up, the tested form may be a part): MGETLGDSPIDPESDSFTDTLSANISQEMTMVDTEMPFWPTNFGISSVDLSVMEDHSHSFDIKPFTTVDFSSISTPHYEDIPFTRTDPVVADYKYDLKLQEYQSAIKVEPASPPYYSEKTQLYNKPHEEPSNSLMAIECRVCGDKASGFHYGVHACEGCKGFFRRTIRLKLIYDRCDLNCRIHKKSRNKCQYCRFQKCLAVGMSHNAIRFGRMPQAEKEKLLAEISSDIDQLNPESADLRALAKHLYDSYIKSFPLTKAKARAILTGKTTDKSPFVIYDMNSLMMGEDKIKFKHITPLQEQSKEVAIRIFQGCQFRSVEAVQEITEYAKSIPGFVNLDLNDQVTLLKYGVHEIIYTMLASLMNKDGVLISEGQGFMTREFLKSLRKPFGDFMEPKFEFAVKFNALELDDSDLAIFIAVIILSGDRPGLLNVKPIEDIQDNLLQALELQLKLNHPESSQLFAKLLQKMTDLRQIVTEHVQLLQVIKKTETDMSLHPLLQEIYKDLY
Chain of AR (gene 367) (P10275 whole entry, looked up): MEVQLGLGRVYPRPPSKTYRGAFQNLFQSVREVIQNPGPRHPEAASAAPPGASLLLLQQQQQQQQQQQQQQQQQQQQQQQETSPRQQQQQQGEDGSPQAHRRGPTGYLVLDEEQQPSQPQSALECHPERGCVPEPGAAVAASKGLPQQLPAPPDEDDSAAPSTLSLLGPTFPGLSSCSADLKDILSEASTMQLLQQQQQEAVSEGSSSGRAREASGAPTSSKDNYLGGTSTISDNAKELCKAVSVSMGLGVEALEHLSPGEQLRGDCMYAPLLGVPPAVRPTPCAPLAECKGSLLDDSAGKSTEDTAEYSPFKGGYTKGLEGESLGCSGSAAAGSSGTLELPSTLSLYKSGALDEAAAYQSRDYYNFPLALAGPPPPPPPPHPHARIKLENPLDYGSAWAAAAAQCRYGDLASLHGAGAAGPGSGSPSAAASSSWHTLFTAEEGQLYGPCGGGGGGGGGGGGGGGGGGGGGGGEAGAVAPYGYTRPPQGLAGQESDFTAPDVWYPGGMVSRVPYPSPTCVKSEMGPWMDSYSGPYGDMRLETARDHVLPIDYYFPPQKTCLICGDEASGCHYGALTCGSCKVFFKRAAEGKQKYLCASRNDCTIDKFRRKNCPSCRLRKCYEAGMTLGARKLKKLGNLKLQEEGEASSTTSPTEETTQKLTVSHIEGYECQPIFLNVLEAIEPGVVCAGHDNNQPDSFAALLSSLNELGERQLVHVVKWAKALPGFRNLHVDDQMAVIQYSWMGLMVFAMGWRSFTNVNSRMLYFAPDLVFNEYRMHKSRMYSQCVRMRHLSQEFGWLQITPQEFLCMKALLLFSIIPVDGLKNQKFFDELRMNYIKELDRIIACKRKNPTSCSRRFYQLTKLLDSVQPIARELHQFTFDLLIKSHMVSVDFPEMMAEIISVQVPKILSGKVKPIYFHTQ
Chain of Estrogen receptor beta (Homo sapiens) (Q92731 whole entry, looked up): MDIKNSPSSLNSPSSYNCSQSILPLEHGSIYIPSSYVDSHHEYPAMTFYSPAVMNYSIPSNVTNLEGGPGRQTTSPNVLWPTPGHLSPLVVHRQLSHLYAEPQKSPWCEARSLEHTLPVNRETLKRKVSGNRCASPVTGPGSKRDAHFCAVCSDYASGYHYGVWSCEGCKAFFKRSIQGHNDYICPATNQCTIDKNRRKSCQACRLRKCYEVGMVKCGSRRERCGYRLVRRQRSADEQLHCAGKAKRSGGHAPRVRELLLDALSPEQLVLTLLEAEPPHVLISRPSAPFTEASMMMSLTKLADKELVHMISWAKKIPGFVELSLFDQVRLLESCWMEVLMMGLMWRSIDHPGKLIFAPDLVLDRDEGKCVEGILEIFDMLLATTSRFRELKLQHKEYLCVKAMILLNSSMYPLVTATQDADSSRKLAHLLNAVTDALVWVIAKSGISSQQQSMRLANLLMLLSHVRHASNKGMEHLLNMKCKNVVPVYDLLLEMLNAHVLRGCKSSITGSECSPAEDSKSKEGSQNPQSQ
Chain of GAL4 Transcription Factor (Internal Marker), GAL4 (gene 855828) (P04386 whole entry, looked up, the tested form may be a part): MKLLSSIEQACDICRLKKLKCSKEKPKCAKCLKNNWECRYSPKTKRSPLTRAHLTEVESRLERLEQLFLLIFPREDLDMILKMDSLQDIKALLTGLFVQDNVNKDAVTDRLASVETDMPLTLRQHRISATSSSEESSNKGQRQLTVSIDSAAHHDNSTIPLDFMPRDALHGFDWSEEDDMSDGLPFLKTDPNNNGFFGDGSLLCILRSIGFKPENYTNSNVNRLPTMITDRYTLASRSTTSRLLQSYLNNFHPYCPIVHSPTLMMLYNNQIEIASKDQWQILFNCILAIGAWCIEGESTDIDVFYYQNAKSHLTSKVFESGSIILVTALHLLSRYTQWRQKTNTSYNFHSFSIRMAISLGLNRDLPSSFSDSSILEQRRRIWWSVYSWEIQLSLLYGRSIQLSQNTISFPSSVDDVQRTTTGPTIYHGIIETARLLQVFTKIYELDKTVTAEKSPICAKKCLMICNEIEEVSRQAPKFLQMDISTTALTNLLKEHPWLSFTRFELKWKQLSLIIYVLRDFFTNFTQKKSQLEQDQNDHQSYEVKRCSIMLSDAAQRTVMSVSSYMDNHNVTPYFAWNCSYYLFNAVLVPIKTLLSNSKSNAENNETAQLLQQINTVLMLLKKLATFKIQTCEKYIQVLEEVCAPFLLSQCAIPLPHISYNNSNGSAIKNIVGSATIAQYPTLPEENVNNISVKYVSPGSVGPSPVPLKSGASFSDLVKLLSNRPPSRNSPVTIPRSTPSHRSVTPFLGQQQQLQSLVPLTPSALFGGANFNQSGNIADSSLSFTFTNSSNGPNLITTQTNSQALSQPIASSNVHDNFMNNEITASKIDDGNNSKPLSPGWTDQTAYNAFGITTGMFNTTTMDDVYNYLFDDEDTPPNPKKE

For `CCCSP(=O)(OCC)SCCC`, the AC50 (AR (gene 367)) was 34 µM (active).
For `CCc1cccc(C)c1N(C(=O)CCl)C(C)COC` (centres undefined), the AC50 [1] was 4.14 µM (active), the outcome [2] was “inactive” and the outcome [3] was “inactive”. For the same compound, the outcome [4] was “inactive”, the AC50 [5] was 5.37 µM (active) and the outcome [6] was “inactive”.
With `C#CCC1=C(C)C(OC(=O)C2C(C=C(C)C)C2(C)C)CC1=O` (centres undefined) the outcome [1] was “inactive”, the outcome [2] was “inactive” and the outcome [3] was “inactive”. For the same compound, the outcome [4] was “inactive” and the AC50 [5] was 27.2 µM (active).
In the case of `C=C(C)[C@H]1Cc2c(ccc3c2O[C@@H]2COc4cc(OC)c(OC)cc4[C@@H]2C3=O)O1`, the AC50 (AR (gene 367)) is reported as 1.54 µM (active).
With `N#CSCSC#N` the AC50 (AR (gene 367)) was 11.7 µM (active).
For `CCCOCC(=Nc1ccc(Cl)cc1C(F)(F)F)n1ccnc1`, the outcome [7] was “inactive”, the outcome [8] was “inactive” and the outcome [4] was “inactive”. The AC50 [5] was 0.985 µM (active) and the outcome [6] was “inactive”.
In the case of `CNC(=O)ON=C(SC)C(=O)N(C)C`, the outcome (AR (gene 367)) is reported as “inactive”.
In the case of `CCOP(=O)(NC(C)C)Oc1ccc(SC)c(C)c1` (centres undefined), the AC50 (AR (gene 367)) is reported as 40.5 µM (active).
For `CCOC(=O)COc1cc(-c2nn(C)c(OC(F)F)c2Cl)c(F)cc1Cl`, the AC50 (AR (gene 367)) was 28.1 µM (active).
With `CCOP(=S)(OCC)Oc1ccc2c(C)c(Cl)c(=O)oc2c1` the outcome [1] was “inactive”, the outcome [2] was “inactive” and the outcome [3] was “inactive”. The outcome [8] was “inactive”, the outcome [4] was “inactive” and the AC50 [5] was 11.4 µM (active).
For `COc1ccc(C(=CC(=O)N2CCOCC2)c2ccc(Cl)cc2)cc1OC`, the AC50 (AR (gene 367)) was 15.8 µM (active).
With `COP(=O)(OC)OC(Br)C(Cl)(Cl)Br` (centres undefined) the AC50 (AR (gene 367)) was 69.5 µM (active).
In the case of `CCc1cccc(CC)c1N(COC)C(=O)CCl`, the AC50 (AR (gene 367)) is reported as 63.9 µM (active).
In the case of `CC(COc1ccc(Oc2ccccc2)cc1)Oc1ccccn1` (centres undefined), the AC50 (AR (gene 367)) is reported as 66.3 µM (active).
With `CCC(=O)Nc1ccc(Cl)c(Cl)c1` the AC50 (AR (gene 367)) was 20 µM (active).
With `CCCCOC(=O)c1ccccc1C(=O)O` the outcome (AR (gene 367)) was “inactive”.
